Data on 33 molecules can be found in the supplement of paper PMC6607015.

Structures can show the parent of a compound that is named as a salt.

This test deals with A431. The test can be described thus: filipin (cholesterol) integrated intensity within LBPA endosomes, Z-score; higher = more cholesterol in LBPA endosomes. Conditions: compound concentration in added solution (µM; 5 µl added to 20 µl cells): 10; 18 h. A digest of the protocol:
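Duplicate 384-well imaging plates were prepared with 5 µl of 10 µM compound solution per well, and 3,500 HeLa MZ or A431 cells in 20 µl were added on top. Following 18 h of incubation and fixation in 4% PFA, cells received 6C4 anti-LBPA antibody, filipin, propidium iodide and CellTracker green. Four images per well at 20× were segmented in MetaXpress to yield per-cell integrated LBPA or filipin intensity, whole-cell or within LBPA endosomes. These intensities are reported as Z-scores normalised in AcuityXpress.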
Take `CCN1CCC[C@H]1CNC(=O)c1c(OC)ccc(Br)c1OC` [Remoxipride Hydrochloride]: the “filipin (z-score)” value was -0.372.

Consider `CN(C(=O)C(Cl)Cl)c1ccc(OC(=O)c2ccco2)cc1` [Diloxanide furoate], for which the “filipin (z-score)” value is -0.498.

For the molecule `CCn1cc(C(=O)O)c(=O)c2ccc(C)nc21` [Nalidixic acid sodium salt], the “filipin (z-score)” value was -0.467.

On to `O=C1CCc2cc(OCCCCc3nnnn3C3CCCCC3)ccc2N1` [Cilostazol], for which the “filipin (z-score)” value is -0.49.

For the molecule `CNC(=C[N+](=O)[O-])NCCSCc1ccc(CN(C)C)o1` [Ranitidine hydrochloride], the “filipin (z-score)” value was -0.524.

For `CCc1cccc2c3c([nH]c12)C(CC)(CC(=O)O)OCC3` (stereo not drawn) [Etodolac], the “filipin (z-score)” value is -0.553.

On to `Nc1c2c(nc3ccccc13)CCCC2` [Tacrine hydrochloride], for which the “filipin (z-score)” value amounted to 0.0216.

As to `CNNCc1ccc(C(=O)NC(C)C)cc1` [Procarbazine hydrochloride], the “filipin (z-score)” value is -0.487.

Regarding `COCCOC(=O)C1=C(C)NC(C)=C(C(=O)OC(C)C)C1c1cccc([N+](=O)[O-])c1` (stereo not drawn) [Nimodipine], the “filipin (z-score)” value was -0.323.

For `NC[C@@H]1O[C@@H](O[C@H]2[C@H](O)[C@@H](O[C@H]3O[C@H](CO)[C@@H](O)[C@H](N)[C@H]3O)[C@H](N)C[C@@H]2N)[C@@H](O)[C@H](O)[C@H]1O` [Kanamycin A sulfate], the “filipin (z-score)” value is -0.515.

With `OC[C@H]1O[C@@H](Oc2ccc(O)cc2)[C@H](O)[C@@H](O)[C@@H]1O` [Arbutin], the “filipin (z-score)” value is -0.436.

`CCOC(=O)[C@@](C)(N)Cc1ccc(O)c(O)c1` [Methyldopate hydrochloride]: the “filipin (z-score)” value was -0.327.

On to `CC1(C)S[C@@H]2[C@H](NC(=O)[C@H](N)c3ccccc3)C(=O)N2[C@H]1C(=O)O` [Ampicillin trihydrate], for which the “filipin (z-score)” value is -0.569.

Consider `Oc1ncnc2[nH]ncc12` [Allopurinol], for which the “filipin (z-score)” value is -0.415.

Regarding `CO/N=C(\C(=O)N[C@@H]1C(=O)N2C(C(=O)O)=C(COC(N)=O)CS[C@H]12)c1ccco1` [Cefuroxime sodium salt], the “filipin (z-score)” value was -0.419.

`OCCN1CCN(CC/C=C2/c3ccccc3Sc3ccc(Cl)cc32)CC1` [Zuclopenthixol hydrochloride]: the “filipin (z-score)” value came to 2.79.

In the case of `Cn1nnnc1SCC1=C(C(=O)O)N2C(=O)[C@@H](NC(=O)[C@H](O)c3ccccc3)[C@H]2SC1` [Cefamandole sodium salt], the “filipin (z-score)” value is -0.431.

As for `CC(N/C(=N\C#N)Nc1ccncc1)C(C)(C)C` (stereo not drawn) [Pinacidil], the “filipin (z-score)” value is -0.45.

With `COc1ccccc1Oc1c(NS(=O)(=O)c2ccc(C(C)(C)C)cc2)nc(-c2ncccn2)nc1OCCO` [Bosentan], the “filipin (z-score)” value is -0.493.

Consider `CC(C)(O/N=C(\C(=O)N[C@@H]1C(=O)N2C(C(=O)[O-])=C(C[n+]3ccccc3)CS[C@H]12)c1csc(N)n1)C(=O)O` [Ceftazidime pentahydrate], for which the “filipin (z-score)” value was -0.531.

With `Nc1nc2c(ncn2COC(CO)CO)c(=O)[nH]1` [Ganciclovir], the “filipin (z-score)” value was -0.332.

For the molecule `CCN(CCCc1ccccc1)CCCc1ccccc1` [Alverine citrate salt], the “filipin (z-score)” value was 1.44.

`CC(=O)OC(C)C[N+](C)(C)C` (stereo not drawn) [Methacholine chloride]: the “filipin (z-score)” value is -0.383.

In the case of `C[C@@H](c1ncncc1F)[C@](O)(Cn1cncn1)c1ccc(F)cc1F` [Voriconazole], the “filipin (z-score)” value is -0.605.

For `Nc1nc(F)nc2c1ncn2[C@@H]1O[C@H](CO)[C@@H](O)[C@@H]1O` [Fludarabine], the “filipin (z-score)” value is -0.372.

With `Cc1ccc2c(c1)c1c3n2CCNC3CCC1` (stereo not drawn) [Pirlindole mesylate], the “filipin (z-score)” value amounted to 0.437.

For `O=C(O[C@@H]1C[C@@H]2C[C@H]3C[C@H](C1)N2CC3=O)c1c[nH]c2ccccc12` [Dolasetron mesilate], the “filipin (z-score)” value is -0.498.

With `COC(=O)C1=C(C)NC(C)=C(C(=O)OCC(C)C)C1c1ccccc1[N+](=O)[O-]` (stereo not drawn) [Nisoldipine], the “filipin (z-score)” value was -0.263.

`CN(Cc1cnc2nc(N)nc(N)c2n1)c1ccc(C(=O)N[C@@H](CCC(=O)O)C(=O)O)cc1` (racemic) [Amethopterin (R,S)]: the “filipin (z-score)” value was -0.749.

In the case of `NS(=O)(=O)c1cc2c(cc1Cl)NC(CC1CCCC1)NS2(=O)=O` (stereo not drawn) [Cyclopenthiazide], the “filipin (z-score)” value was -0.442.

Turning to `NC(=O)c1cc[n+](CC2=C(C(=O)[O-])N3C(=O)[C@@H](NC(=O)[C@@H](c4ccccc4)S(=O)(=O)O)[C@H]3SC2)cc1` [Cefsulodin sodium salt], the “filipin (z-score)” value was -0.357.

For the molecule `CS(=O)(=O)c1ccc(C2=C(c3ccccc3)C(=O)OC2)cc1` [Rofecoxib], the “filipin (z-score)” value was -0.59.

Take `O=c1oc2ccccc2c(O)c1Cc1c(O)c2ccccc2oc1=O` [Dicumarol]: the “filipin (z-score)” value is -0.64.
